# High-throughput results: PubChem, several laboratories
# SKKanGAS inh = inhibitors of SKKanGAS S. pyogenes growth in kanamycin (SK-promoter or general growth effect); inhibition, % at 7.5 µM; actives 1.3% (n = 300,000); BacTiter-Glo, 6 h;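 active = mean replicate score, as percent of positive control median, at least 50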;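 also: strain carries kanamycin resistance gene driven by streptokinase promoter and grows in 40 µg/ml kanamycin; loss of luminescence reflects streptokinase promoter inhibition or plain growth inhibition; 0% = median of DMSO wells and 100% = positive control at its reference dose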
# TIM10 inh = inhibits growth of TIM10 yeast strain | S. cerevisiae TIM10 strain growth, BacTiter-Glo luminescence, 24 h | inhibition, % at 10 µM | actives 1.4% (n = 330,000);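 active = inhibition of 40% or more at the single tested concentration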;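 also: wild-type TIM10 isogenic control strain grown at permissive 25 °C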
# tim10-1 inh = inhibits growth of tim10-1 mutant yeast | S. cerevisiae tim10-1 ts strain growth, BacTiter-Glo, 24 h | inhibition, % at 20 µM | actives 2.2% (n = 330,000) | AID 463190;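 active = inhibition of at least 40%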;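 also: mutant grown at 25 °C; 0% = DMSO wells with yeast and 100% = wells holding no yeast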
# PfHsp90 set2 = inhibits growth of yeast expressing Plasmodium falciparum Hsp90; inhibition, % at 9.4 µM; S. cerevisiae expressing PfHsp90, BacTiter-Glo ATP, 48 h; yeast lacking PDR1 and PDR3 efflux regulators; actives 0.32% (n = 310,000);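 active = every replicate shows inhibition above about 80%, whatever the replicate mean, limit read from the data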;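 also: 0% = DMSO neutral controls and 100% = 20 µM radicicol positive controls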
# EBI2 antag = blocks human EBI2 receptor beta-arrestin signaling | EBI2 beta-arrestin recruitment, luminescence, 7a,25-OHC stimulated | actives 0.81% (n = 360,000) | inhibition, % at 5 µM; in the data active = inhibition above about 38%;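 also: enzyme fragment complementation signal reports receptor beta-arrestin coupling in cells; 0% = agonist plus DMSO wells and 100% = wells without agonist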
# Target sequence (P32249 whole entry, looked up, the tested form may be a part): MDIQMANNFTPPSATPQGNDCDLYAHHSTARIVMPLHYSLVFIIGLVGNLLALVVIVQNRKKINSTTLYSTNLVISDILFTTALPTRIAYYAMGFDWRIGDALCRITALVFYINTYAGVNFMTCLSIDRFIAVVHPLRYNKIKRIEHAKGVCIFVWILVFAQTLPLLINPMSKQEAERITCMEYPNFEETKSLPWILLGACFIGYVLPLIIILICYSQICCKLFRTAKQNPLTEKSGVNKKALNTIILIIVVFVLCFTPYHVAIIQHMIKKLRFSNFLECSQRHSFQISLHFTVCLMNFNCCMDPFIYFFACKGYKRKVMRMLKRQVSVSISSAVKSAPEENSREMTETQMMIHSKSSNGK
# tim23-1 inh = growth inhibitors of tim23-1 mutant yeast; S. cerevisiae tim23-1 growth, BacTiter-Glo luminescence, 24 h; inhibition, % at 20 µM; actives 1.3% (n = 330,000); AID 463212;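 active = growth inhibition of the mutant yeast at or above 50%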;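 also: temperature-sensitive mutant grown at 25 °C; plate controls were DMSO-treated mutant yeast for no effect and medium wells lacking yeast for full effect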
# tim10-1 confirm = confirmation of tim10-1 mutant yeast growth inhibitors; shares compounds with tim10-1 inh; S. cerevisiae tim10-1 ts strain growth, BacTiter-Glo, 24 h; inhibition, % at 20 µM; actives 56% (n = 7,400);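 active = inhibition of yeast growth at or above a set limit in either of two repeat tests at 20 µM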;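 also: tim10-1 mutant grown at permissive 25 °C to find synthetic lethal compounds; 0% = DMSO yeast wells and 100% = medium wells without yeast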
# Active calls of the source: *; x = no result shown. A selection: hits, their analogues and other compounds. The true share with any hit is near 4.7%.
SMILES,SKKanGAS inh,TIM10 inh,tim10-1 inh,PfHsp90 set2,EBI2 antag,tim23-1 inh,tim10-1 confirm
CCOC(=O)CSc1nnc(CSc2nc3sc4c(c3c(=O)[nH]2)CCCC4)n1-c1ccccc1,1.8,1.2,12.9,x,-8.2,27.0,x
CCOc1ccccc1-c1nc(CN2CCN(C(=O)c3ccco3)CC2)c(C)o1,1.3,15.9,40.8*,12.4,3.4,39.2,21.9
CCC(=O)Nc1cccc(-n2nnnc2SCC(=O)N2CCCCC2)c1,-14.1,-11.4,-0.9,6.0,-4.2,13.6,x
CN(C(=O)COC(=O)c1ccc(-c2ccc(O)cc2)cc1)C1CCS(=O)(=O)C1 (centres undefined),1.4,-11.4,-5.8,7.7,5.9,-13.6,x
O=C(N/N=C/c1ccc([N+](=O)[O-])o1)c1cc(-c2ccc(-c3ccccc3)cc2)nc2ccccc12,74.1*,37.6,55.7*,4.1,0.2,32.0,41.5*
CCOC(=O)c1cnc(-n2nc(C)cc2C)nc1Oc1ccc(C(=O)OC)cc1,-5.4,-57.0,-39.0,x,7.7,-8.4,x
CCOC(=O)NC(NC(=S)Nc1ccc(OCC)cc1)C(Cl)(Cl)Cl (centres undefined),2.2,-10.3,3.9,8.4,-10.9,-22.3,x
CC(C)NC(=O)CC(=O)NN=C1CCCCC1,2.5,4.8,0.5,23.0,7.2,-4.1,x
COc1ccc(NC(=O)CC2C(=O)N(c3cccc(C)c3)C(=O)N2C2CCCCC2)cc1 (centres undefined),-0.7,11.5,40.0,x,-4.4,23.0,23.3
CNC(=O)COC(=O)/C=C/c1cn(-c2ccccc2)nc1-c1ccc2c(c1)OCCO2,-9.4,20.7,41.1*,x,1.6,10.8,28.5*
Cc1cc(N2CCCCC2)nc(SCc2ccc(C#N)cc2)n1,-2.6,32.8,47.3*,9.5,6.4,39.5,27.8
Cc1ccc(C(=O)OCN2C(=O)c3ccccc3C2=O)c(O)c1,-0.5,-2.2,-0.4,30.3,-0.5,3.1,x
Cc1ccccc1OCC(=O)NCC(=O)N/N=C/c1ccc(Br)o1,-14.3,14.4,12.3,-11.0,9.0,14.6,x
COCC(C)n1c(C)cc(C(=O)COC(=O)CN=C2NS(=O)(=O)c3ccccc32)c1C (centres undefined),-3.8,-7.5,15.3,40.3,-3.3,3.3,x
Cn1ncc2c(Nc3ccc(O)cc3)nc(Cl)nc21,-1.3,8.0,-21.1,-7.6,2.6,15.2,x
O=C(N/N=C/c1ccc[nH]1)c1cc(-c2ccc(Cl)cc2)nc2ccccc12,34.3,35.2,55.6*,-7.3,16.4,37.1,51.1*
CCCCN(C)S(=O)(=O)c1cc(Br)cc2c1N(C(=O)C1CC1)CC2,-7.9,31.7,41.8*,-18.7,9.7,40.8,32.1*
COc1ccc(C=NNc2nc3ccccc3s2)cc1,x,x,x,-1.6,-2.5,x,x
CCC1CCCCN1C(=O)CSc1nnc(-c2ccc(Cl)s2)o1 (centres undefined),-0.7,9.0,51.5*,-4.9,-1.8,42.3,24.5
CCC(=NCc1ccccc1)c1c(C(F)(F)F)[nH]n(-c2nc3ccccc3s2)c1=O,12.5,17.8,45.7*,2.7,7.0,37.8,35.3*
CCN(CC)C(=O)NC1CC(=O)N(c2ccc(OC)cc2)C1 (centres undefined),-1.3,-30.6,15.1,8.5,0.7,6.7,x
Cc1cccc(C(=O)O/N=C(/c2ccccc2)c2ccncc2)c1,-3.0,30.7,41.1*,x,13.7,37.0,41.8*
N#CC1=C(N)SC(N)=C(C#N)C1Cc1ccccc1,25.5,6.7,29.4,-40.4,-6.3,18.6,x
CCc1c(C)c(C#N)c2nc3ccccc3n2c1NCCCN(C)C,x,x,x,x,-19.1,x,x
CCOC(=O)/C(C#N)=C/c1c(N2CCN(c3ccccc3)CC2)nc2ccccn2c1=O,6.4,25.2,43.6*,-25.5,20.8,40.4,30.3
SMILES,SKKanGAS inh,TIM10 inh,tim10-1 inh,PfHsp90 set2,EBI2 antag,tim23-1 inh,tim10-1 confirm
Cc1ccccc1NC(=S)N(Cc1ccccn1)Cc1ccccc1Cl,-3.8,27.4,44.9*,-4.0,9.0,36.5,34.4*
Cc1ccc(C)c(Nc2cc(C)nc(-c3ccccc3O)n2)c1,8.2,38.9,26.2,6.6,12.7,49.6,x
O=C(N/N=C/c1ccc([N+](=O)[O-])o1)c1cn(-c2ccccc2)nc1-c1ccccc1,22.1,30.4,54.3*,6.3,17.3,36.3,28.1
O=C(/C=C/c1ccccc1F)c1cccc([N+](=O)[O-])c1,8.7,27.3,51.4*,-20.1,7.6,38.6,47.9*
CCOC(=O)c1sc(NC(=O)C2CC2)cc1C,0.5,36.7,54.5*,8.5,-10.2,47.6,22.1
Cc1cc(=O)n(-c2ccc3ccccc3n2)[nH]1,2.3,12.7,54.1*,-15.0,2.6,11.9,19.2
Cc1cccnc1Nc1nc(-c2ccccc2)cs1,13.9,0.6,7.7,-7.2,16.4,49.6,x
COc1ccc(OCc2cc(C(=O)N(C)C3CCOCC3)no2)c2ccccc12,-1.7,12.1,8.2,3.1,5.3,9.4,x
O=[N+]([O-])c1ccc(-c2nc3ccc([N+](=O)[O-])cc3[nH]2)cc1,-0.3,16.2,6.8,2.4,6.0,-8.1,x
CC(NC(=S)Nc1ccc(F)cc1)c1ccccc1 (centres undefined),5.2,12.7,24.4,-4.4,5.5,28.3,x
Cc1ccc(Cl)c(OCC(=O)NC2CCN(Cc3ccccc3)CC2)c1,-1.9,-24.6,67.9*,x,0.4,-1.8,-49.1
COc1cccc(Nc2nc(C(N)C3CCCCC3)cs2)n1 (centres undefined),x,x,x,x,-2.2,x,x
COCCNC(=O)C1(C)CCCN(C(=O)c2ccc(F)c(Cl)c2)C1 (centres undefined),x,x,x,x,-0.7,x,x
CC1Cc2ccccc2N1C(=O)c1ccc2snnc2c1 (centres undefined),x,20.0,23.8,x,0.9,21.0,x
O=C(O)c1cccc(-c2ccc(/C=N/NC(=O)c3cccnc3)o2)c1,10.0,-15.6,5.0,-19.5,-3.8,6.3,x
O=C(CCC(=O)N/N=C/c1c[nH]c2ccccc12)NCc1ccccc1,-2.0,-25.3,5.8,-3.4,-4.2,9.8,x
Cc1cccc(N2CCN(C(=S)Nc3ccc4nc5n(c(=O)c4c3)CCCCC5)CC2)c1C,x,18.3,15.3,-8.6,-2.1,12.1,x
O=S(=O)(c1ccccc1)N1CCC(=NO)CC1,-13.1,-17.0,8.9,-1.0,-3.7,13.4,x
CC(=O)N1CCN(c2nc(CC(C)C)c3c(c2C#N)CCC3)CC1,-1.3,23.0,49.5*,-2.4,0.6,25.7,15.8
